A selection: hits, their analogues and other compounds. The true share with any hit is near 2%.
Gli-Sufu block: Gli-Sufu pathway antagonism; Sufu-KO-LIGHT fibroblasts, Gli luciferase reporter luminescence; inhibition, % at 5 µM; hit rate 0.74% among 340,000; AID 588413;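 active = inhibition above about 55%, limit read from the data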
697 NFkB inh: lowers PMA/ionomycin-induced NF-kB signal in 697 B cells. AID 435022. 697 B-cell NF-kB luciferase reporter, 16 h. hit rate 0.33% among 330,000. inhibition, % at 4 µM; in the data active = inhibition above about 35%
COUP-TFII inh: blocks human COUP-TFII nuclear receptor | P24468 | HEK293T NGFI-A luciferase reporter, luminescence | inhibition, % at 8.6 µM | hit rate 0.7% among 370,000 | AID 686940;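 active = inhibition above a per-plate cutoff, mean inhibition of test wells between control levels plus 3 SD, cut at about 38% in these data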;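 also: cells cotransfected with COUP-TFII expression vector driving the NGFI-A reporter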
Jurkat NFkB inh: inhibitors of the PMA/ionomycin-induced NF-kB reporter in Jurkat cells | PMA/ionomycin-induced NF-kB luciferase reporter, luminescence | inhibition, % at 4 µM | hit rate 0.53% among 330,000 | AID 435003; in the data active = inhibition above about 50%
GalR3 antagonist: antagonists of human GalR3; O60755; HEK293 GalR3-CNG cAMP membrane potential fluorescence; galR3 body fused to GalR1 C-terminus; inhibition, % at 3 µM; hit rate 0.44% among 360,000; AID 651719;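 active = inhibition above the screen-wide average plus 3 SD, cut at about 13% in these data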;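 also: forskolin and galanin both at EC90 stimulate the cells; cAMP rise reported by CNG channel membrane potential dye signal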
Target sequence (O60755 1-299 limits assumed): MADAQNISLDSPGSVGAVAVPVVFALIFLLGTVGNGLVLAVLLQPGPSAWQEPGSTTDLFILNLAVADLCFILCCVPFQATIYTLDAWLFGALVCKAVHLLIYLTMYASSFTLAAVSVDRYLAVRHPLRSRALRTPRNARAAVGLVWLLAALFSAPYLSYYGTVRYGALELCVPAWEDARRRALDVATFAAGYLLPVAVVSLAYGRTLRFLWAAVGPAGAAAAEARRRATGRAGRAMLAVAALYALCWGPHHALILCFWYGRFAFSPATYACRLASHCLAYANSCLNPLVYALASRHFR
Jurkat NFkB conf: lowers PMA/ionomycin-induced NF-kB signal in Jurkat cells | shares compounds with Jurkat NFkB inh | Jurkat NF-kB luciferase, 16 h | inhibition, % at 4 µM | hit rate 27% among 2,700;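 active = inhibition reaching about 45% at 4 µM in either replicate, limit read from the data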
Each line names hits and unclear results; the compound was inactive in the other large screens (follow-up assays come after a bar, where shown).

CCc1c(C)nc(Nc2nc(C)c3cc(OC)ccc3n2)[nH]c1=O	none
c1ccc(Cn2cnc3ccccc32)cc1	none
O=C(/C=C/c1cccs1)N1CCc2ccccc21	none | Jurkat NFkB conf inactive
Cc1ccc(-c2nc3sc4c(c3c(=O)n2N)CCCC4)cc1	none | Jurkat NFkB conf inactive
COc1ccc(-c2noc(-c3ccccc3-c3ccccc3)n2)cc1	none
Cc1ccc(CN=C(N)Nc2nc(C)cc(C)n2)cc1	Jurkat NFkB inh 73 | Jurkat NFkB conf inactive
Cc1ccccc1NC(=O)CN1CCN(c2nc(-c3ccccc3)cs2)CC1	none (no result: Gli-Sufu block, 697 NFkB inh, Jurkat NFkB inh, GalR3 antagonist)
O=C(CCc1ccccc1)NCC(c1ccco1)N1CCc2ccccc21 (stereo not given)	Jurkat NFkB inh 58.9 | Jurkat NFkB conf inactive
CN1C(=O)c2cc(NC(=O)Nc3ccccc3)ccc2OC[C@H]2O[C@@H](CC(=O)NCc3ccc(-c4ccccc4)cc3)CC[C@@H]21	none (no result: Gli-Sufu block, 697 NFkB inh, Jurkat NFkB inh, GalR3 antagonist)
COc1cc(-c2nnc(-c3cccs3)o2)cc(OC)c1OC	none
COc1ccc2c(c1O)Cc1ccccc1C2=O	none (no result: COUP-TFII inh, GalR3 antagonist)
CCN1C(=NCCOC)N[C@@H](CCc2ccccc2)[C@H](C(=O)OC)[C@H]1C	none
O=C(c1cccc(N2CCCC2=O)c1)N1CCN(c2cccc(Cl)c2)CC1	Jurkat NFkB inh 53 (no result: COUP-TFII inh, GalR3 antagonist) | Jurkat NFkB conf inactive
Clc1ccc(-c2nnc(-c3ccccc3Cl)o2)cc1	none | Jurkat NFkB conf inactive
Cc1c(C(=O)N/N=C/c2c(O)ccc3ccccc23)nnn1-c1nonc1N	Jurkat NFkB inh 54.8 | Jurkat NFkB conf 75.5
CCOC(=O)Cn1nc(C)c(NC(=O)COc2ccc([N+](=O)[O-])cc2)c1C	none
CCCCN1/C(=C/c2ccc3ccccc3[n+]2CC)Sc2ccccc21	Gli-Sufu block 88.0, Jurkat NFkB inh 86.8 (no result: COUP-TFII inh, GalR3 antagonist) | Jurkat NFkB conf 67.2
COc1cc(NC(=O)COC(=O)C2CC2)c(C)cc1[N+](=O)[O-]	none
Cc1ccc(C)c(NS(=O)(=O)c2ccc(-c3cnc(C4CC4)o3)cc2)c1	Jurkat NFkB inh 61.2 | Jurkat NFkB conf 60.0
CC(=O)Oc1ccc(C2C3=C(CC(C)(C)CC3=O)Nc3cc4c(cc32)OCCO4)cc1 (stereo not given)	none
COc1ccc(-c2cc(-c3ccccc3O)[nH]n2)cc1OC	none | Jurkat NFkB conf inactive
O=C(CCc1ccccc1)N[C@H]1[C@H](OC(=O)c2ccco2)CCC[C@@]12C(=O)N(Cc1ccccc1)c1ccccc12	none (no result: Gli-Sufu block, 697 NFkB inh, Jurkat NFkB inh, GalR3 antagonist)
COc1ccc(-c2c[n+]3c4n2CCCCC4=C(c2ccccc2)C3)cc1	none
CSc1nc2ccccc2cc1/C=C(\C#N)c1cccc(Cl)c1	Jurkat NFkB inh 54.1 | Jurkat NFkB conf inactive
COc1cccc(C(=O)/C=C/Nc2cc(C)ccc2O)c1	Jurkat NFkB inh 67.4 | Jurkat NFkB conf inactive
COc1cccc(CCNC(=O)CCc2nc(-c3ccccc3F)no2)c1	none (no result: Gli-Sufu block, 697 NFkB inh, Jurkat NFkB inh, GalR3 antagonist)
CCOc1ccccc1NC(=O)CN(c1ccc(OC)cc1)S(=O)(=O)c1c(C)noc1C	Jurkat NFkB inh 65 | Jurkat NFkB conf inactive
CCc1cc2c(=O)n(Cc3ccco3)c(SCc3c(C)noc3C)nc2s1	Jurkat NFkB inh 55.3 | Jurkat NFkB conf inactive
CN1CC=C(c2ccc(C(F)(F)F)cc2)N(c2ccccc2)C1=O	none (no result: Gli-Sufu block, 697 NFkB inh, Jurkat NFkB inh, GalR3 antagonist)
C#CCOCCOCCOCCNc1nc(N2CCN(C(=O)CCCCCCCCCCNC(=O)[C@H](CCCCN)n3cc(C[C@@H](C)CC)nn3)CC2)nc(N2CCN(C(=O)CCCCCCCCCCNC(=O)[C@@H]([C@H](C)O)n3cc(C)nn3)CC2)n1	Jurkat NFkB inh 91.5 (no result: COUP-TFII inh, GalR3 antagonist) | Jurkat NFkB conf inactive
COc1ccc2c(c1)CN1CN(C3CCCC3)S(=O)(=O)CC21 (stereo not given)	none (no result: Gli-Sufu block, 697 NFkB inh, Jurkat NFkB inh, GalR3 antagonist)
COc1ccccc1C(=O)Nc1ccc2c(c1)nc(CCNC(=O)c1ccccc1)n2C	Jurkat NFkB inh 53.7 | Jurkat NFkB conf inactive
COC(=O)[C@]12C[C@H](CC(=O)NCCC(C)C)C(=O)N(Cc3ccco3)C1=C[C@H](COCc1ccccc1)O[C@@H]2C	none (no result: Gli-Sufu block, 697 NFkB inh, Jurkat NFkB inh, GalR3 antagonist)
COc1ccccc1C(=O)Nc1nc2cc3c(cc2s1)OCO3	none
CC(C)c1cc(C(C)C)c(S(=O)(=O)N2CCCC(C(=O)N3CCN(Cc4ccccc4)CC3)C2)c(C(C)C)c1 (stereo not given)	none (no result: Gli-Sufu block, 697 NFkB inh, Jurkat NFkB inh, GalR3 antagonist)
Cc1ccc(Cl)c(N/C=C/C(=O)c2ccccc2)c1	none | Jurkat NFkB conf inactive
CN1C(=O)c2cc(NS(=O)(=O)c3cccc(F)c3)ccc2OC[C@@H]2O[C@H](CC(=O)O)CC[C@H]21	none (no result: Gli-Sufu block, 697 NFkB inh, Jurkat NFkB inh, GalR3 antagonist)
C=CCNC(=O)c1ccc2c3n(nc2c1)-c1ccccc1CO3	none | Jurkat NFkB conf inactive
CN(C)c1ccc(-c2nnc(-c3ccccc3F)o2)cc1	none | Jurkat NFkB conf inactive

Screening results from PubChem BioAssay.
